# This is one part of a sample in which hits are shown more often than they occur.
# DUX4 txn inh: blocks DUX4-driven transcriptional activation; activity change, negative = inhibition, % (concentration not given with the values); actives 0.8% (n = 37,000); 293T-iDUX4 ZSCAN4-Gaussia luciferase reporter, 24 h; hits give low values; AID 1224904;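 active = mean inhibition of at least 10% in the main channel, exceeding the control channel by a set limit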;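 also: 0% = median of neutral control wells and -100% = median of positive control wells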
# * marks the source's active call; other numbers are inactive results; ! = not active in a repeat.
SMILES,DUX4 txn inh
COc1ccc2c3c(n(C)c2c1)[C@@H](CO)N(CC1CC1)CC31CCN(C(=O)c2ccccc2)CC1,-32.4*
Cc1cccc(S(=O)(=O)N(C)C[C@@H]2OCc3ccccc3-c3c(n(C)c4ccccc34)C(=O)N([C@@H](C)CO)C[C@H]2C)c1,-53.0*
COCc1cn(CC[C@@H]2CC[C@H](NC(=O)Nc3c(C)noc3C)[C@@H](CO)O2)nn1,-9.3
CCCNC(=O)C[C@@H]1CC[C@H]2[C@@H](COC[C@@H](O)CN2Cc2ccncc2)O1,6.1
C[C@@H]1CN([C@@H](C)CO)C(=O)c2c(c3ccccc3n2C)-c2ccccc2CO[C@@H]1CN(C)S(=O)(=O)c1cccc(C#N)c1,-24.5*
OC[C@@H]1[C@H](c2ccc(C#Cc3ccccc3F)cc2)[C@H]2CN(CC3CCOCC3)CCCCN12,-21.0*
O=C(CN1CCOCC1)N1C[C@@H]2N[C@H](C1)C2c1ccc(-c2ccccc2)cc1 (stereo partly drawn),11.3
COc1ccccc1-c1ccc2c(c1)O[C@@H](CN(C)C(=O)Nc1cccc(F)c1)[C@H](C)CN([C@H](C)CO)S2(=O)=O,3.3
O=C(c1ccncc1)N1CC2(C1)[C@H](c1ccccc1)[C@H](CO)N2CC1CC1,11.7
O=C(NCC1CCCCC1)[C@@H]1[C@@H](CO)[C@@H]2Cn3c(ccc(C4=CCCC4)c3=O)[C@H]1N2C(=O)CC1CC1,-5.5
CCNC[C@@H]1[C@H](c2ccc(C3=CCCC3)cc2)[C@H](CO)N1c1nc(C)c(C)s1,3.9
N#Cc1cccc(-c2ccc(C3[C@@H]4CN(S(=O)(=O)c5ccccc5F)C[C@H]3N4)cc2)c1 (stereo partly drawn),-53.6*!
CNC[C@@H]1OCCCC[C@@H](C)Oc2ccc(NS(=O)(=O)c3cn(C)cn3)cc2C(=O)N([C@@H](C)CO)C[C@H]1C,2.1
C[C@H](CO)N1C[C@H](C)[C@H](CN(C)Cc2ccc3c(c2)OCO3)OCCCC[C@H](C)Oc2ccc(NS(=O)(=O)c3cn(C)cn3)cc2C1=O,3.0
CC(=O)N1CC[C@@H]2[C@@H](CO)Nc3ccc(C#Cc4cccnc4)cc3[C@@H]21,4.9
COCC(=O)N1CC2(C1)[C@@H](c1ccccc1)[C@@H](CO)N2C(=O)c1cccnc1,6.9
C/C=C/c1ccc([C@@H]2[C@@H](CO)N3CCCCN(S(=O)(=O)c4ccc(F)cc4)C[C@H]23)cc1,-7.8
OC[C@H]1[C@@H](c2ccc(C#Cc3ccccc3F)cc2)[C@H]2CN(Cc3cncnc3)CCCCN21,8.6
CC(C)C#Cc1ccc([C@H]2[C@@H](CO)N3CCCCN(C(=O)c4ccc(F)cc4)C[C@H]23)cc1,-40.1*
OC[C@H]1[C@@H](c2ccc(-c3cccc(F)c3)cc2)[C@@H]2CN(Cc3cncnc3)CCCCN12,13.9
CO[C@H]1CN(C)C(=O)c2ccc(NC(C)=O)cc2OC[C@@H](C)N(Cc2cccnc2)C[C@@H]1C,0.0
C[C@@H]1CN([C@H](C)CO)C(=O)Cc2cc(NC(=O)Nc3ccccc3)ccc2O[C@@H]1CN(C)CC1CCCCC1,1.5
O=C(Nc1ccccc1F)N1C[C@H]2[C@@H](c3ccccc31)[C@@H](CO)N2C(=O)Nc1ccccc1,-0.7
COc1ccccc1CN1C[C@@H]2N[C@H](C1)C2c1ccc(-c2ccccc2)cc1 (stereo partly drawn),-45.8*
C[C@@H]1CN([C@H](C)CO)C(=O)c2c(c3ccccc3n2C)-c2ccccc2CO[C@@H]1CN(C)S(C)(=O)=O,17.3
SMILES,DUX4 txn inh
CCCC(=O)Nc1ccc2c(c1)C(=O)N(C)[C@@H]1CC[C@H](CC(=O)O)O[C@@H]1CO2,2.3
Cc1noc(C)c1S(=O)(=O)N(C)C[C@@H]1OCCCC[C@@H](C)Oc2ccc(N(C)C)cc2C(=O)N([C@H](C)CO)C[C@H]1C,-2.5
Cc1cccc(-c2ccc(C3[C@@H]4CN(Cc5cccnc5)C[C@H]3N4)cc2)c1 (stereo partly drawn),20.4
Cc1ccccc1-c1ccc([C@H]2[C@H](CO)N3C(=O)CN(C(=O)Nc4cccc(F)c4)C[C@@H]23)cc1,-1.9
C[C@H](CO)N1C[C@H](C)[C@@H](CN(C)S(=O)(=O)c2cccc(C#N)c2)OCc2ccccc2-c2c(n(C)c3ccccc23)C1=O,9.1
C[C@@H]1CN([C@H](C)CO)C(=O)c2c(c3ccccc3n2C)-c2ccccc2CO[C@@H]1CN(C)S(=O)(=O)CC(F)(F)F,-1.4
OC[C@H]1[C@@H](c2ccc(C#Cc3cccnc3)cc2)[C@@H]2CN(Cc3ccccc3F)CCCCN12,-50.6*
CC(=O)N1CC(=O)N2[C@H](CO)[C@@H](c3ccc(C#Cc4cccnc4)cc3)[C@@H]2C1,-4.5
O=C(c1cccc(F)c1)N1CC2(C1)[C@@H](c1ccccc1)[C@@H](CO)N2C(=O)C1CCOCC1,7.0
CS(=O)(=O)N1CC(=O)N2[C@H](CO)[C@H](c3ccc(C#CC4CCCC4)cc3)[C@@H]2C1,2.8
COc1ccccc1-c1ccc2n(c1=O)C[C@H]1[C@H](CO)[C@@H](C(=O)Nc3nccs3)N(C)[C@@H]21,2.3
